# In PubChem BioAssay (NCATS):
# Records with an inconclusive call do not appear. Where a call stands in place of a potency, no number is given. The source made the active and inactive calls. Calls follow the shape of the dose curve; as a rule, active = well fitted curve in the direction sought with a large enough effect; inconclusive = small, poorly fitted or top-dose-only effect, or another doubt; inactive = no such curve, though single readings can be large; an effect the other way counts as inactive or inconclusive.
# What was measured:
# [1] = target: Glutathione peroxidase 1 (Homo sapiens) (UniProt P07203); experiment: Primary qHTS Assay for Inhibitors of Recombinant Selenoprotein Glutathione Peroxidase 1 (GPX1) (AID 1845191); also: nearly all actives have a fitted effect of over 65% in size; also: potency is read from the fitted curve at half-maximal effect
# Chain of Glutathione peroxidase 1 (Homo sapiens) (P07203 whole entry, looked up): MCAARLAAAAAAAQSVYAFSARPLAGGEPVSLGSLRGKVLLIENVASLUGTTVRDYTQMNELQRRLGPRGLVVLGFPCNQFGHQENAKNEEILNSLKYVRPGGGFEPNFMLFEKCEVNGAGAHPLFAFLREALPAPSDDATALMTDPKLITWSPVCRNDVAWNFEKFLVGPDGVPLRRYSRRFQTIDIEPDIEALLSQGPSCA
# Procedure, shortened: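 GR-coupled readout: NADPH consumption tracked by fluorescence, ex 340/em 450 nm, at t=0 and after 15 min at RT. Final mix 10 nM GPX1, 1 mM GSH, 0.5 mM CHP, 0.5 mM NADPH, 100 nM GR, 0.01% BSA, following 30 min enzyme–compound preincubation.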
# [2] = target: Phospholipid hydroperoxide glutathione peroxidase GPX4 (Homo sapiens) (UniProt P36969); experiment: Primary qHTS Assay for Inhibitors of Recombinant Selenoprotein Glutathione Peroxidase 4 (GPX4) (AID 1845192); also: nearly all actives have a fitted effect of over 65% in size
# Chain of Phospholipid hydroperoxide glutathione peroxidase GPX4 (Homo sapiens) (P36969 whole entry, looked up): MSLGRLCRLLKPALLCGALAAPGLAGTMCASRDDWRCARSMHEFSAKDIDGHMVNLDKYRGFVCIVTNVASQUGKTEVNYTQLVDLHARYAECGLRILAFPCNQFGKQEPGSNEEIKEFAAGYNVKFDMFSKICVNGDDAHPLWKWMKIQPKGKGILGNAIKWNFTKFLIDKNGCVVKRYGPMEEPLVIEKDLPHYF
# Procedure, shortened: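 Steps: GPX4 plus compound, 30 min RT; add GR/GSH/NADPH master mix; start with cumene hydroperoxide; read 340/450 nm fluorescence at 0 and 15 min. Finals were 200 nM GPX4, 1 mM GSH, 0.5 mM CHP, 0.5 mM NADPH, 100 nM GR.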
# [3] = target: Luciferin 4-monooxygenase (Photinus pyralis) (UniProt P08659); experiment: Primary firefly luciferase (FLuc) qHTS assay for identification of artifact compounds. (AID 1845220); also: nearly all actives have a fitted effect of over 60% in size
# Procedure, shortened: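 Titrated compounds were incubated 15 min at RT, protected from light, with luciferin and ATP at 10 uM; reaction started with 10 nM FLuc, luminescence imaged at 5 min, and concentration-response fitted by Hill equation.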
# [4] = system: Nanoluciferase (engineered Oplophorus gracilirostris luciferase); experiment: Primary Nanoluciferase (NLuc) qHTS assay for identification of artifact compounds. (AID 1845222);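 also: NLuc secreted into diluted conditioned medium of S16 cells; series mostly up to about 54 µM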
# Procedure, shortened: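 qHTS format, against NLuc in S16 cell-conditioned medium. Nano-Glo substrate 1:100 was added after 15 min at room temperature. Luminescence was taken after a further 5 min.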
# [5] = Primary fluorescence-based thiol-reactive (MSTI) qHTS assay for identification of artifact compounds. (AID 1845221); also: nearly all actives have a fitted effect of over 65% in size; also: potency is read from the fitted curve at half-maximal effect
# Procedure, shortened: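 MSTI probe at 4 uM final in 2% DMSO/PBS pH 7.4; compounds, 1 h at room temperature in dark. Fluorescence Ex/Em 525/598 nm, normalised to Acetyl-MSTI and MSTI, fitted to 4-parameter Hill.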
SMILES,Potency [1],Potency [2],Potency [3],Potency [4],Potency [5]
CC1COC2(CCN(c3nc(=O)c4cc(C(F)(F)F)cc([N+](=O)[O-])c4s3)CC2)O1 (stereo not given),inactive,inactive,inactive,inactive,–
COc1cc2c(Oc3ccc(NC(=O)C4(C(=O)Nc5ccc(F)cc5)CC4)cc3F)ccnc2cc1OCCCN1CCOCC1,inactive,inactive,inactive,inactive,inactive
Clc1cccc(-n2nnnc2NCc2ccccc2Oc2ccccn2)c1Cl,–,inactive,inactive,inactive,inactive
Cc1cc(N2CCOCC2)cc2[nH]c(-c3c(NC[C@@H](O)c4cccc(Cl)c4)cc[nH]c3=O)nc12,–,–,inactive,inactive,1680 nM (active)
CC1(O)CC(c2nc(-c3ccc4ccc(-c5ccccc5)nc4c3)c3c(N)nccn23)C1 (stereo not given),inactive,inactive,inactive,inactive,–
CC(O)C1C(=O)N2C(C(=O)O)=C(SC3CNC(C(=O)N(C)C)C3)C(C)C12 (stereo not given),–,inactive,inactive,inactive,inactive
COc1cc2c(Oc3ccc4[nH]c(C)cc4c3F)ncnc2cc1OCCCN1CCCC1,inactive,inactive,inactive,inactive,–
COC(=O)Nc1ccc(-c2nc(N3CCOCC3)c3cnn(C4CCN(Cc5cccnc5)CC4)c3n2)cc1,inactive,–,inactive,inactive,inactive
CC(C)c1cnn2c(NCc3ccccc3)cc(N[C@@H](CO)[C@H](O)CO)nc12,inactive,inactive,inactive,inactive,–
COc1cccc(Nc2c(C(N)=O)cnc3c(C)cc(S(=O)(=O)c4cccc(C(=O)N(C)C)c4)cc23)c1,inactive,inactive,inactive,inactive,inactive
Cc1cn2cc(C(=O)N(C)CCO)cc(N[C@@H]3CCOc4cccc(C)c43)c2n1,inactive,inactive,inactive,inactive,–
CC(C)(C)c1cc(NC(=O)Nc2ccc(-c3cn4c(n3)sc3cc(OCCN5CCOCC5)ccc34)cc2)no1,inactive,inactive,inactive,inactive,–
O=C(Nc1cc(C(F)(F)F)cc(C(F)(F)F)c1)c1cc(Cl)ccc1O,inactive,inactive,inactive,inactive,–
CCc1c2c(nc3ccc(O)cc13)-c1cc3c(c(=O)n1C2)COC(=O)[C@]3(O)CC,inactive,inactive,inactive,inactive,–
O=c1[nH]nc(Sc2ncc([N+](=O)[O-])s2)n1-c1ccc2c(c1)OCCO2,–,inactive,–,–,–
Cc1c(Cn2c(C)nc3c(C(=O)O)cc(N4CCOCC4)cc32)cccc1C(F)(F)F,inactive,inactive,inactive,inactive,–
CC(=O)Nc1sc2c(c1-c1nc3ccccc3s1)CNC2,3600 nM (active),–,inactive,inactive,inactive
CCOc1ccccc1OCCNC(C)Cc1ccc(OC)c(S(N)(=O)=O)c1 (stereo not given),–,inactive,inactive,inactive,inactive
